# RPL19A TOR yeast: alters RPL19A-GFP fluorescence in TOR pathway yeast screen; 0.3% of 330,000 active; percent response vs DMSO, % at 10 µM; S. cerevisiae RPL19A-GFP strain, flow cytometry, 3 h; stronger effect = lower value;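 active means percent response vs DMSO below 50%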;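 further: median channel GFP fluorescence of the barcoded RPL19A-GFP strain; ratio of sample median GFP to plate DMSO average so 100% = DMSO; lower means less RPL19A-GFP as with rapamycin TOR inhibition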
# MEP2-GFP yeast: modulators of TOR pathway MEP2-GFP in S. cerevisiae; S. cerevisiae MEP2-GFP strain, flow cytometry GFP, 3 h; 100% = DMSO control level; GFP response vs DMSO, % at 10 µM; 0.51% of 330,000 active;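 active means GFP response versus DMSO above a set limit, roughly screen mean plus 3 SD, cut at about 180% in these data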;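 further: median GFP fluorescence of the barcode-gated MEP2-GFP cells per well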
# AGP1 TOR yeast: alters AGP1-GFP fluorescence in TOR pathway yeast screen | 0.02% of 320,000 active | S. cerevisiae AGP1-GFP multiplex flow cytometry, 3 h; GFP as percent of DMSO wells | GFP response vs DMSO, % at 10 µM;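 active means GFP response relative to DMSO above a set limit, near screen average plus 3 SD, cut at about 150% in these data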;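 further: median GFP channel fluorescence of the gated AGP1 strain per well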
# LAP4 TOR yeast: yeast TOR pathway LAP4-GFP modulation. GFP response vs DMSO, % at 10 µM. S. cerevisiae LAP4-GFP multiplex, flow cytometry GFP, 3 h; median GFP as percent of DMSO wells. AID 2023. 0.34% of 320,000 active;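 active means GFP response vs DMSO above a set limit, about the screen mean plus 3 SD, cut at about 150% in these data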
# CIT2 TOR yeast: alters CIT2-GFP fluorescence in TOR pathway yeast screen. AID 2029. 0.065% of 320,000 active. S. cerevisiae CIT2-GFP strain, flow cytometry, 3 h; 100 means same as DMSO wells. GFP response vs DMSO, % at 10 µM;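 active means GFP response relative to DMSO above a set limit, near the screen mean plus 3 SD, cut at about 150% in these data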;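 further: ratio of well median GFP fluorescence to mean of DMSO wells on the plate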
# LAP4-GFP pick2: yeast LAP4-GFP modulation, second cherry pick; S. cerevisiae LAP4-GFP strain, flow cytometry GFP, 3 h; shares compounds with LAP4 TOR yeast; 20% of 590 active; GFP response vs DMSO, % at 10 µM;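 active means GFP signal as percent of the solvent control above about 150%, meaning raised reporter expression, limit read from the data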;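 further: ratio of well median GFP fluorescence to plate DMSO mean so 100% = DMSO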
# MEP2-GFP pick2: second confirmation of modulators of TOR reporter MEP2-GFP in yeast; shares compounds with LAP4 TOR yeast; S. cerevisiae MEP2-GFP strain, flow cytometry GFP, 3 h; GFP response vs DMSO, % at 10 µM; 10% of 590 active;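 active means GFP signal above 150% of the solvent control wells, that is a rise of more than half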;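 further: median channel GFP fluorescence of all gated yeast cells per well; ratio of median GFP to plate DMSO average so 100% = DMSO level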
# RPL19A-GFP pick2: yeast RPL19A-GFP TOR reporter modulation, second cherry pick | shares compounds with LAP4 TOR yeast | GFP response vs DMSO, % at 10 µM | 3% of 590 active | AID 2623 | S. cerevisiae RPL19A-GFP strain, flow cytometry GFP, 3 h; stronger effect = lower value; 100% means same as DMSO wells;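 active means under 65% GFP response relative to DMSO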;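 further: median GFP channel fluorescence per well over the all cells gate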
# CIT2 GFP CP2: reconfirmed modulator of CIT2-GFP TOR reporter in yeast; shares compounds with LAP4 TOR yeast; S. cerevisiae CIT2-GFP strain, flow cytometry GFP, 3 h; DMSO control wells read 100%; GFP response vs DMSO, % at 10 µM; 8% of 590 active;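 active means GFP response vs DMSO above about 150%, limit read from the data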;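 further: median green fluorescence per well over all gated yeast cells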
# AGP1 GFP CP2: second confirmation of modulators of TOR reporter AGP1-GFP in yeast; shares compounds with LAP4 TOR yeast; S. cerevisiae AGP1-GFP strain, flow cytometry GFP, 3 h; percent response vs DMSO, % at 10 µM; 590 tested, under 10 active; AID 2643;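 active means over 150 percent of DMSO response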;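 further: median GFP channel fluorescence over all cells without mother daughter split; sample median GFP divided by mean DMSO control so 100% equals DMSO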
# Yeast autofluor: counter-screen for compound autofluorescence in yeast s288c cells; 610 tested, under 10 active; shares compounds with LAP4 TOR yeast; fluorescence change (kMESF span) at 33 µM; S. cerevisiae s288c, 520 nm autofluorescence, flow cytometry, 3 h; stronger effect = higher value; zero means same as solvent-only cells;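 active means fluorescence span over the dose series, or activity score, above about 33, limit read from the data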
# Yeast autofl DR: TOR screen hit shows autofluorescence in yeast s288c; shares compounds with LAP4 TOR yeast; S. cerevisiae s288c parental, compound autofluorescence, flow cytometry, 3 h; fluorescence change (span) at 33 µM; 110 tested, under 10 active;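 active means fluorescence change span, or the activity score built from it, above 25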
# TORC1 bypass: compounds blocking wildtype yeast growth but not TORC1 bypass cells; growth rating (0-3) at 30 µM; 120 tested, under 10 active; S. cerevisiae BY4741 spot growth rating, 48-72 h; stronger effect = lower value; shares compounds with LAP4 TOR yeast;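 active means growth rating at most 1 for wild type yeast while the TORC1 bypass strain still grows fully, rated 3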
# * = called active by the depositor; ? = inconclusive; / = no result shown; + = active, no number; ! = not confirmed by another sample; [ ] = remark or other dose. Most compounds without a hit are left out; they make up all but 0.92% or so of the library.
SMILES,RPL19A TOR yeast,MEP2-GFP yeast,AGP1 TOR yeast,LAP4 TOR yeast,CIT2 TOR yeast,LAP4-GFP pick2,MEP2-GFP pick2,RPL19A-GFP pick2,CIT2 GFP CP2,AGP1 GFP CP2,Yeast autofluor,others
O=C(OCC(=O)N1CCN(C(=O)c2ccco2)CC1)c1cc(-c2ccc(Cl)c(Cl)c2Cl)nc2ccccc12,80,118,114,122,99,/,/,/,/,/,-0.3,
Oc1c(I)cc(I)c2cccnc12,100,111,96,238*,148,167*,147,82,113,94,1.2,Yeast autofl DR=0.9;TORC1 bypass=3
Cc1[nH]n(-c2ncc(-c3ccccc3)s2)c(=O)c1C(c1ccc(Cl)cc1)C(C#N)C#N (stereo unspecified),90,86,93,155*,88,/,/,/,/,/,0,
O=C1C2CC=CCC2C(=O)N1Nc1ccccc1 (stereo unspecified),95,101,94,92,97,/,/,/,/,/,/,
CC(=O)OC1C(N2CCCCC2)c2c(ccc(/C=C/C(=O)N3CCCCC3)c2O)OC1(C)C (stereo unspecified),107,131,70,101,84,/,/,/,/,/,/,
CNC(=O)c1c(O)c2cccc3c2n(c1=O)CCC3,101,96,88,89,92,/,/,/,/,/,/,
O=C(Nc1ccc(S(=O)(=O)N2CCCCC2)cc1)c1ccc(CN2CCOCC2)cc1,116,104,96,78,91,/,/,/,/,/,/,
Cc1cccc(N=C2NC(=O)/C(=C/C=C/c3ccco3)S2)c1C,96,100,91,162*,112,190*,122,112,118,98,3.4,
Cc1ccc(NC(=O)ON=C2CCCC2)cc1,95,103,55,120,219*,/,/,/,/,/,1.6,
N/C(Cc1ccc(Cl)cc1Cl)=N\OC(=O)c1ccccc1,87,121,41,170*,119,/,/,/,/,/,7.7,
CNc1nc(N)c([N+](=O)[O-])c(Nc2cccc(F)c2)n1,73,338*[may fluoresce green],134,140,274*[may fluoresce green],141,+,79,350*,159*,-0.2,Yeast autofl DR=0.07;TORC1 bypass=1*
Cc1c(C(=O)Nc2ccc3nc(N4CCOCC4)sc3c2)oc2ccccc12,98,102,101,111,96,/,/,/,/,/,/,
CCOC(=O)c1c(CSCc2ccccc2)oc2ccc(O)c(CN(C)C)c12,55,156,88,95,90,98,100,100,113,98,/,
Clc1cnc(N/N=C/c2cccs2)c(Cl)c1,99,98,83,158*,92,/,/,/,/,/,0.41,
Cc1cc(NC(=O)CSc2nnc(Nc3ccccc3C)s2)no1,91,82,104,153*,87,103,105,98,107,100,/,
CCc1c(C2(O)CCCCC2)[nH]c2ccc(C(F)(F)F)cc12,92,96,75,110,68,/,/,/,/,/,/,
Cc1nn2c(NCc3ccccn3)c3c(nc2c1-c1ccccc1)CCC3,94,118,72,152*,70,/,/,/,/,/,2.7,
Cc1cc(C)c2c(n1)nn1c(NCCOCCO)cc(C)nc21,86,134,82,104,104,/,/,/,/,/,/,
O=C(NC1=NCCS1)c1cccc2ccccc12,100,91,75,93,116,/,/,/,/,/,/,
CC(C)(C)OC(=O)N/N=C/c1cccn1-c1ccc([N+](=O)[O-])cc1,102,109,113,117,105,/,/,/,/,/,/,
Cc1ccc2c(nc3s/c(=C\c4ccc(-c5ccccc5C(=O)O)o4)c(=O)n32)c1C,114,184*,99,126,144,/,/,/,/,/,9.1,
COc1cccc2oc3ccc(C#Cc4ccccn4)cc3c(=O)c12,99,92,87,152*,72,105,93,94,104,100,/,
O=S(=O)(c1ccccc1)c1ccc(C(F)(F)F)cn1,92,93,/,102,95,/,/,/,/,/,-0.2,
O=C1/C(=C\c2ccc(O)c(O)c2)SC(=S)N1Cc1ccccc1,97,409*,44,219*,203*,/,/,/,/,/,33*,
COc1ccc(C2=CC(=O)N(Nc3ccccc3)C2=O)cc1,77,92,100,232*,70,/,/,/,/,/,1.6,
SMILES,RPL19A TOR yeast,MEP2-GFP yeast,AGP1 TOR yeast,LAP4 TOR yeast,CIT2 TOR yeast,LAP4-GFP pick2,MEP2-GFP pick2,RPL19A-GFP pick2,CIT2 GFP CP2,AGP1 GFP CP2,Yeast autofluor,others
O=C(CCNC(=O)C1CCN(S(=O)(=O)c2ccc(F)cc2)CC1)NCc1ccncc1,107,118,108,100,118,/,/,/,/,/,/,
COc1ccccc1C(=O)Nc1ccc2c(c1)nc(CCNC(=O)c1ccco1)n2C,105,101,101,94,101,/,/,/,/,/,/,
CC(C)[C@@]1(c2ccc(Cl)cc2)ON(c2ccccc2C(F)(F)F)C1=O,57,147,20,96,?,102,98,102,107,97,-0.1,
Oc1ccc(F)c2cccnc12,98,103,100,100,108,/,/,/,/,/,/,
Cc1ccc(-c2cc(C(F)F)n3ncc(C(=O)N4CCN(c5cccc(C)c5C)CC4)c3n2)cc1,96,106,97,101,96,/,/,/,/,/,/,
O=C(Oc1ccnc2cc(Cl)ccc12)N1CCCCCC1,88,422*,185*,135,79,/,/,/,/,/,0.2,Yeast autofl DR=0.26;TORC1 bypass=3
COc1ccc(NC(=O)CSc2nnc(NC(=O)C3CCC3)s2)cc1,105,106,93,90,105,/,/,/,/,/,/,
Nc1[nH]c(=O)[nH]c(=O)c1N=Nc1ccc(C(=O)O)cc1,110,104,106,95,102,/,/,/,/,/,/,
CC1(C)Cc2c(sc(NC(=O)c3ccc4c(c3)OCCO4)c2C(N)=O)C(C)(C)N1,96,117,107,95,153*,97,101,99,108,99,/,
N/C(=N\OC(=O)c1ccc(Cl)cc1Cl)c1ccccc1,93,118,71,257*,121,/,/,/,/,/,1.7,
